Screening results (PubChem BioAssay)
CHO-K1 Ca antag – M1 antagonist counterscreen hit in parental CHO-K1 cells | inhibition, % at 3 µM | ATP-induced calcium, Fluo-8 fluorescence | hit rate 0.6% among 360,000;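 active = inhibition above a per-plate cutoff, the plate's mean sample inhibition plus 3 SD, cut at about 24% in these data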;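 note: 0% = DMSO plus EC80 ATP and 100% = DMSO alone without ATP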
M1 ag parental – M1 agonist counterscreen hit in parental CHO-K1 cells; hit rate 0.48% among 360,000; activation, % at 3 µM; AID 602248; Fluo-8 calcium fluorescence; scaled to maximal ATP response, vehicle zero; in the data active = activation above about 15%;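 note: untransfected CHO-K1 host cells lacking M1 receptor as counterscreen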
M1 PAM parental – nonselective activator or artifact in parental CHO-K1 calcium assay; hit rate 0.02% among 360,000; activation, % at 3 µM; ATP EC20, Fluo-8 calcium fluorescence; 0% at ATP EC20, 100% at ATP max;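 active = activation above the run cutoff, the mean activation of all test compounds plus 3 SD, cut at about 40% in these data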;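 note: peak over basal fluorescence ratio in a 140 s read after ATP addition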
M1 antag – human CHRM1 antagonism. P11229. CHO-K1 hM1, Fluo-8 calcium fluorescence, ACh EC80 antagonist. inhibition, % at 3 µM. hit rate 1.3% among 360,000. AID 588852;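 active = percent inhibition above its own plate's cutoff, namely the mean of that plate's compound wells plus 3 SD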;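 note: peak over basal fluorescence ratio during 140 s after agonist addition; 0% = ACh EC80 plus DMSO and 100% = DMSO alone without agonist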
Target sequence (P11229 whole entry, looked up): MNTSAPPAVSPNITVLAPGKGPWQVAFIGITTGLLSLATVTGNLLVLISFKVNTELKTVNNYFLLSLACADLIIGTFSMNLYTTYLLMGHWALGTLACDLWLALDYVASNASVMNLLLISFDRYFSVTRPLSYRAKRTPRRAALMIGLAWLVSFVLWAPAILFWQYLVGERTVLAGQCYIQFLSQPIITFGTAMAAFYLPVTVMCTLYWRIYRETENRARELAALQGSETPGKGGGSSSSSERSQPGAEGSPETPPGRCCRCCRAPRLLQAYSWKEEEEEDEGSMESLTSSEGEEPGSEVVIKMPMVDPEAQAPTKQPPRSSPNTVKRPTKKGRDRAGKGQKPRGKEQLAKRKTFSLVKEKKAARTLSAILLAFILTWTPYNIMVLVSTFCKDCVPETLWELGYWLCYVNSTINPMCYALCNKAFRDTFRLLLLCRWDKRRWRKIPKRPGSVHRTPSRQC
M1 PAM – positive allosteric modulators of human M1 muscarinic receptor | CHO-K1 hM1, Fluo-8 calcium fluorescence, ACh EC20; 0% = ACh EC20, 100% = maximal ACh | hit rate 0.088% among 360,000 | P11229 | activation, % at 3 µM; in the data active = activation above about 19%, passing the limit was not always enough
CHRM1 agonist – human M1 muscarinic receptor agonism | P11229 | hit rate 0.33% among 360,000 | CHO-K1 hM1, Fluo-8 calcium fluorescence, agonist mode; 0% DMSO, 100% acetylcholine EC100 | AID 588814 | activation, % at 3 µM;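 active = activation above the run's mean compound activation plus 3 SD, cut at about 16% in these data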;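 note: peak over basal fluorescence ratio within a 140 s kinetic read after compound addition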
Numbers without * were called inactive. Sampled rows, rich in hits. Any-hit rate of the full collection: about 2.3%.

SMILES	CHO-K1 Ca antag	M1 ag parental	M1 PAM parental	M1 antag	M1 PAM	CHRM1 agonist
CC(C)(C)S(=O)N1Cc2cc(CO)cc(CCO)c2[C@H]1CCO (stereo partly specified)	-13	1	21	-15	10	-4
COc1ccc(-c2n[nH]c(=S)n2-c2ccc3c(c2)OCCO3)cc1	-5	0	15	-5	5	-5
OCC[C@H]1C[C@@H](O)[C@H](O)[C@]2(OCCc3ccccc32)O1	2	0	-4	3	2	-4
CN(C)CCC(c1ccccc1)c1ccccn1 (stereo unspecified)	4	0	-9	16	-21	-7
COC(=O)c1ccc(CN2CCCC(C(=O)c3cc(F)ccc3OC)C2)cc1 (stereo unspecified)	1	0	3	1	2	10
Cc1cccc(C(C)C)c1NC(=O)c1ccc(CN(c2ccccc2)S(=O)(=O)c2ccccc2)cc1	26*	0	-13	4	3	1
COc1ccc(Cl)cc1NC(=O)C(C)N(C)Cc1cccc(Cl)c1Cl (stereo unspecified)	1	1	13	-5	-5	-6
CCN(CC)c1ccc(C(=C2C=CC(=[N+](CC)CC)C=C2)c2ccccc2)cc1	75*	39*	-27	97*	-34	26*
O=C(NNC(=O)c1ccccc1F)c1ccc(-n2cncn2)c([N+](=O)[O-])c1	18	0	-14	36*	-12	1
CC(C)(O)c1ccc2c(c1)CCC1C(C)(C(=O)O)CCCC21C (stereo unspecified)	19	0	-4	-1	2	-2
CCCc1cc(=O)[nH]c(SCc2cc(Cl)ccc2OC(F)F)n1	-20	-1	6	-6	2	-7
FC(F)(F)c1cc(CCN2CCNC[C@@H]2c2ccccc2)cc(C(F)(F)F)c1	-4	1	-11	9	-3	-4
CCc1ccc(Cn2nnc(C(=O)Nc3ccc(OC)cc3OC)c2N)cc1	-12	4	31	-8	9	25*
COc1ccc(N2CCN(c3oc(-c4ccc(OC)c(OC)c4)nc3C#N)CC2)cc1	-6	2	16	-10	8	-1
N=C1c2ccccc2CN1c1ccc(S(=O)(=O)N2CCCCC2)cc1	-1	2	-5	74*	-24	-7
Cn1c(=O)oc2cc(S(=O)(=O)NCCC(=O)N3CCN(c4ccccc4F)CC3)ccc21	-2	3	-7	11	-4	-4
COc1cccc(OC)c1CNC(=O)C1CCC(=O)N(CC2CCCCC2)C1 (stereo unspecified)	-12	1	3	-2	1	-2
CN(C)c1nc(N(C)C)nc(N2CCCCC2)n1	12	0	-4	22*	-1	-5
O=C(NCC1(N2CCOCC2)CCCCC1)c1cccc(S(=O)(=O)N2CCc3ccccc3C2)c1	6	0	-8	5	-5	-8
COc1cc(/C=C2\SC(=S)N(NC(=O)c3ccccc3O)C2=O)ccc1O	3	13	2	14	-5	20*
COc1ccccc1C(=O)N1CCN(Cc2cn[nH]c2-c2ccc(F)cc2F)CC1	-12	1	27	-1	3	-5
Cn1nc(CC(=O)Nc2ccc3c(c2)OCCO3)c2ccccc2c1=O	27*	12	-11	31*	-11	2
Cc1c(Cl)cccc1N(Cc1ccc(C(=O)O)cc1)S(=O)(=O)c1ccccc1	-7	2	14	-9	7	0
CCOC(=O)COc1cc2c3c(c(=O)oc2cc1C)CCCC3	5	3	15	48*	-22	-5
CN(Cc1cn[nH]c1-c1ccc(-c2ccccc2)cc1)CC1CCOCC1	-2	17*	21	-9	3	-5
SMILES	CHO-K1 Ca antag	M1 ag parental	M1 PAM parental	M1 antag	M1 PAM	CHRM1 agonist
Cc1c(C(=O)NCc2ccc3c(c2)OCCO3)sc(=O)n1Cc1ccc2c(c1)OCO2	12	1	-11	-9	-1	-4
Cc1cccc(Cn2c(N3CCN(C)CC3)nc3c2c(=O)[nH]c(=O)n3C)c1	-2	9	18	-4	7	-3
CC1Cc2cc(S(=O)(=O)N3CCC(C(=O)N4CCN(c5ccccc5F)CC4)CC3)ccc2N1C(=O)C1CC1 (stereo unspecified)	29*	10	-30	22	-7	5
CCOC(=O)c1sc(=S)n(-c2ccccc2Cl)c1SC	-3	0	4	100*	-32	-11
O=Nc1c(O)n(Cc2cccc(C(F)(F)F)c2)c2ccccc12	3	0	9	2	15	19*
CC(C)CC1NC(=O)c2cc3ccccc3cc2-n2c1nc1cc(Cl)ccc1c2=O (stereo unspecified)	-10	0	22	-9	9	3
CCOC(=O)c1nnc(-c2cccs2)nc1NC(C)C	25*	0	-5	-8	10	-2
COC(=O)c1cc2c(cc1Cl)N1CCCCCC1=NS2(=O)=O	24*	0	-21	9	-3	-2
Cc1cc2cc(CNC(=O)c3ccc(S(=O)(=O)N(C)C)cc3)ccc2n1C	22	1	-12	30*	-26	-12
c1ccc2c(c1)OC(CCCN1CCCCC1)c1ccccc1S2 (stereo unspecified)	12	2	9	46*	-24	-5
CC1(c2ccc(Cl)cc2)NC(=O)N(CC(=O)Nc2cccnc2Cl)C1=O (stereo unspecified)	-8	17*	14	-10	6	22*
COc1cc(C2N(C)C(=O)c3ccccc3N2C)ccc1O (stereo unspecified)	0	17*	6	5	0	-4
C=CCOc1ccccc1CN(CCc1ccccc1)C(=O)c1cccc(S(C)(=O)=O)c1	-5	16*	8	4	-3	-5
CCOc1ccc(-c2c(C(=O)N/N=C/c3ccc(OC(C)C)cc3)nnn2-c2nonc2N)cc1	-2	6	29	5	10	21*
Cc1nc2c(-c3ccc(F)cc3)c(C)nn2c(C)c1CCC(=O)Nc1ccccc1	0	0	-8	7	3	-2
NC(=O)c1ccc(NC(=O)C2CCCC2)cc1	-9	0	5	2	2	-3
N=C(N)SCc1ccccn1	-1	0	26	-2	-6	30*
COc1ccccc1C(=O)O/N=C1/CCCc2c1ccc(OC)c2[N+](=O)[O-]	-5	3	15	5	-5	-1
